This is part of a sample that, as a whole, favours compounds with a hit. Of some 79,000 tested, about 15% had one in any assay. Rule as the data show it: active = growth inhibition above about 70%; inactive = the rest.
How the values were obtained:
[1] = NCI Yeast Anticancer Drug Screen. Data for the rad50EPP+ strain (AID 151);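 also: 0% = growth of vehicle-treated control cultures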; details: S. cerevisiae rad50 mutant strain, active compounds read high
Outline: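 Genetically defined yeast (rad50EPP+, DNA damage repair alteration) is grown with compound, and inhibition of growth is expressed relative to vehicle-treated controls.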

[2] = NCI Yeast Anticancer Drug Screen. Data for the rad50 strain (AID 155);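 also: 0% = growth of vehicle-only cultures of the same strain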; details: S. cerevisiae rad50 strain growth inhibition, active compounds read high
Outline: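 Cells are treated with compound, grown, and their growth is then scored against vehicle-only cultures of the same repair-deficient yeast strain.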

[3] = NCI Yeast Anticancer Drug Screen. Data for the mec2-1 strain (AID 157); details: S. cerevisiae mec2-1 strain, active compounds read high
Outline: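 Each compound was tested on mec2-1 yeast, a strain altered in DNA damage repair or cell cycle control. Growth inhibition is reported relative to vehicle.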

[4] = NCI Yeast Anticancer Drug Screen. Data for the rad14 strain (AID 159);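 also: 0% = growth of vehicle-treated control cultures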; details: S. cerevisiae rad14 strain growth inhibition, active compounds read high
Outline: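 Readout: yeast growth inhibition, referenced to vehicle-only cultures. Strain bears a defined alteration in DNA damage repair.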

[5] = NCI Yeast Anticancer Drug Screen. Data for the sgs1 mgt1 strain (AID 161);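 also: 0% = growth of cultures given vehicle only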; details: S. cerevisiae sgs1 mgt1 strain, active compounds read high
Outline: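 Mutant yeast exposed to compound; growth scored against vehicle-only wells.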

[6] = NCI Yeast Anticancer Drug Screen. Data for the CLN2oe strain (AID 163);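 also: 0% = growth of vehicle-only control cultures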; details: S. cerevisiae CLN2oe strain, active compounds read high
Outline: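 First, the altered yeast strain was treated with each compound; second, its growth was measured; finally, inhibition was derived by comparison with vehicle controls.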

[7] = NCI Yeast Anticancer Drug Screen. Data for the cln2 rad14 strain (AID 165);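 also: 0% = growth equal to vehicle treated cultures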; details: S. cerevisiae cln2 rad14 strain, active compounds read high
Outline: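 Test compounds were added to cln2 rad14 yeast cultures; inhibition of growth was then determined by comparison with vehicle treatment.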

[8] = NCI Yeast Anticancer Drug Screen. Data for the bub3 strain (AID 167); details: S. cerevisiae bub3 mutant strain, active compounds read high
Outline: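 Part of a panel of yeast mutants defective in DNA damage repair or cell cycle regulation. Each strain is grown with compound, and inhibition is calculated relative to solvent-treated cultures.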

[9] = NCI Yeast Anticancer Drug Screen. Data for the wt2 strain (AID 169);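 also: 0% = growth of vehicle-treated yeast cultures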; details: S. cerevisiae wt2 strain growth inhibition, active compounds read high
Outline: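 The panel's yeast strains carry defined changes in DNA repair or cell cycle genes. Each strain is grown with compound, and growth loss is scored relative to vehicle.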

[10] = NCI Yeast Anticancer Drug Screen. Data for the mlh1 strain (AID 171);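 also: 0% = growth of vehicle-treated control cultures of the same strain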; details: S. cerevisiae mlh1 strain growth inhibition, active compounds read high
Outline: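 Inhibition values reflect reduced yeast growth in the presence of compound, referenced to vehicle controls, using a strain chosen for its alteration in DNA repair or cell cycle control.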

[11] = NCI Yeast Anticancer Drug Screen. Data for the sgs1 strain (AID 173);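 also: 0% = growth of vehicle-only control cultures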; details: S. cerevisiae sgs1 mutant, active compounds read high
Outline: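 Vehicle-treated cultures served as reference for growth inhibition of a yeast strain altered in DNA damage repair or cell cycle control after compound exposure.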

[12] = NCI Yeast Anticancer Drug Screen. Data for the mlh1 rad18 strain (AID 175); details: S. cerevisiae mlh1 rad18 strain growth inhibition, active compounds read high
Outline: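 Inhibition values reflect reduced growth of mutant yeast versus vehicle-treated controls following compound exposure; the mutations affect DNA damage repair.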

[13] = NCI Yeast Anticancer Drug Screen. Data for the rad18 strain (AID 177); details: S. cerevisiae rad18 mutant growth inhibition, active compounds read high
Outline: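 Steps: expose repair-mutant yeast to compound; measure growth; express as inhibition relative to vehicle control.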

[14] = at 5.0 µM (retest, dose inferred, filed as 0.5)
[15] = at 50.0 µM (retest, dose inferred, filed as 5.0)

Measured: growth inhibition

Nc1nc2c(c(=O)[nH]1)NC(CCNc1ccc(C(=O)O)cc1)CN2 (stereo not drawn)
inactive: [1]; at 1.2 µM -3% | [1]; at 3.7 µM -4% | [1]; at 11.0 µM -3% | [1]; at 33.0 µM -2% | [1]; at 100.0 µM -5% | [2]; at 1.2 µM -3% | [2]; at 3.7 µM 2% | [2]; [14] 14% | [2]; at 11.0 µM -5% | [2]; at 33.0 µM -4% | [2]; [15] 12% | [2]; at 50.0 µM -12.1% | [2]; at 100.0 µM -1% | [3]; at 1.2 µM -1% | [3]; at 3.7 µM 2% | [3]; [14] 7% | [3]; at 11.0 µM 4% | [3]; at 33.0 µM 2% | [3]; [15] 18% | [3]; at 50.0 µM -35.5% | [3]; at 100.0 µM -13% | [4]; at 1.2 µM 0% | [4]; at 3.7 µM -6% | [4]; at 11.0 µM 2% | [4]; at 33.0 µM 3% | [4]; at 100.0 µM 6% | [5]; [14] 11% | [5]; [15] -2% | [5]; at 50.0 µM -0.75% | [6]; at 1.2 µM -2% | [6]; at 3.7 µM -3% | [6]; at 11.0 µM -3% | [6]; at 33.0 µM 1% | [6]; at 100.0 µM 2% | [7]; [14] 31% | [7]; [15] 39% | [7]; at 50.0 µM 2.45% | [8]; at 1.2 µM 2% | [8]; at 3.7 µM 2% | [8]; [14] -13% | [8]; at 11.0 µM 0% | [8]; at 33.0 µM -1% | [8]; [15] 6% | [8]; at 50.0 µM 6.15% | [8]; at 100.0 µM 24% | [9]; at 1.2 µM 0% | [9]; at 3.7 µM 2% | [9]; at 11.0 µM 1% | [9]; at 33.0 µM 0% | [9]; at 100.0 µM 3% | [10]; at 1.2 µM 0% | [10]; at 3.7 µM -1% | [10]; at 11.0 µM 0% | [10]; at 33.0 µM 0% | [10]; at 100.0 µM 15% | [11]; at 1.2 µM -2% | [11]; at 3.7 µM -3% | [11]; at 11.0 µM -4% | [11]; at 33.0 µM -6% | [11]; at 100.0 µM -3% | [12]; [14] 8% | [12]; [15] 28% | [12]; at 50.0 µM 4.25% | [13]; at 1.2 µM -3% | [13]; at 3.7 µM -5% | [13]; at 11.0 µM -10% | [13]; at 33.0 µM -22% | [13]; at 100.0 µM -29%

From PubChem BioAssay (NCI)
